# PRC2 inh = inhibitors of human EZH2/PRC2 methyltransferase. Q15910. PRC2 H3K27 methylation, DELFIA TRF, 1 h. inhibition, % at 12.5 µM. hit rate 0.35% among 57,000;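 active = mean inhibition of replicates at least 50% and every single replicate also reaching 50%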;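 also: dimethyl H3K27 on biotinylated H3 21-44 peptide detected by antibody; plate controls were median neutral control wells for no effect and median positive control wells for full effect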
# Target sequence (Q15910 whole entry, looked up): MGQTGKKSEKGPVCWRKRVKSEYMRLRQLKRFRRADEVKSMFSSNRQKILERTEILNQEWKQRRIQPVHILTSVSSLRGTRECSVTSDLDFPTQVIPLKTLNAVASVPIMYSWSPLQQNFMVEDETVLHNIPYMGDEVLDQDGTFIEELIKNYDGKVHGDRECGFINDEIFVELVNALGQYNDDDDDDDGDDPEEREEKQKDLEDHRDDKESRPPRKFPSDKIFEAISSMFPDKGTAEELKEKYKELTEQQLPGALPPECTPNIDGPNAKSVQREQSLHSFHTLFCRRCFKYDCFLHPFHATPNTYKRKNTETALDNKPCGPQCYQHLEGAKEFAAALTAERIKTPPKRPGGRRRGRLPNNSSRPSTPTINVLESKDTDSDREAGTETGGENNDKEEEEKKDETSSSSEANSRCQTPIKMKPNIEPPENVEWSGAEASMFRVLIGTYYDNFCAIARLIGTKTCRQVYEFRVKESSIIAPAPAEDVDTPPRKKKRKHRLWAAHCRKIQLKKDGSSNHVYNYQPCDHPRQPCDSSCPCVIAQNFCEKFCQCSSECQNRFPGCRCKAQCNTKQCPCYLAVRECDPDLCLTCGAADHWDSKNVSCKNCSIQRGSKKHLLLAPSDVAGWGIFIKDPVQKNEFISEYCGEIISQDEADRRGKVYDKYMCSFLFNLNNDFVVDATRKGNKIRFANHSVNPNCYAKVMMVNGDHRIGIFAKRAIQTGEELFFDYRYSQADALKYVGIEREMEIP
# Numbers without * were called inactive. Many of the other results were omitted from the sample, so hits are more common in it than they were.
SMILES,PRC2 inh
CC(Sc1nc(-c2ccccc2)c(C#N)c(=O)[nH]1)C(=O)Nc1ccc(Cl)cc1 (centres undefined),46.0
N#CC(C#N)=C(N)/C(C#N)=C/c1cc(O)c(O)c(O)c1,28.4
CC(C)=CCC[C@H](C)C/C=N/NC(=O)c1cccc(C(=O)NO)c1,-10.1
O=C(CCCCCCC(=O)Nc1ccccc1O)N/N=C/c1ccc(N2CCCC2)cc1,10.5
CS(=O)(=O)N(CC(=O)Nc1ccc(I)cc1)Cc1ccccc1,4.9
C[C@@H]1CN([C@@H](C)CO)S(=O)(=O)c2ccc(C3=CCCCC3)cc2O[C@H]1CN(C)Cc1cccc(C(=O)O)c1,55.7*
NS(=O)(=O)c1ccc(NC(=O)CN2CCN(C(=O)c3ccccc3)CC2)cc1,3.9
Cc1ccc(Cl)c(NC(=O)NCCN2CCN(c3ccccc3[N+](=O)[O-])CC2)c1,9.9
CCCCN(CCCC)c1ccc(/C=N/NC(=O)CCCCCCC(=O)OC)cc1,79.5*
Cc1sc2nc(SCC(=O)Nc3c(F)cc(F)cc3Br)n(C)c(=O)c2c1C,-11.9
CC(=O)c1c(O)cc(O[C@@H]2O[C@H](CO)[C@@H](O)[C@H](O)[C@H]2O)cc1O,93.9*
COc1ccc(S(=O)(=O)N(C)CC(=O)Nc2ccc3c(c2)OCCO3)cc1C,2.6
CC(C)=CCc1cc(O[C@@H]2O[C@H](CO)[C@@H](O)[C@H](O)[C@H]2O)cc(CC=C(C)C)c1C(O)C(=O)O (some centres undefined),99.5*
CCN(CC)C(=O)c1sc(NC(=S)Nc2ccc(Br)cn2)c(C(=O)OC)c1C,-7.5
COC(=O)[C@@H](O)[C@H]1[C@@]2(C)C[C@]3(O)C4[C@@H](O[C@]56CC(=O)O[C@@H](c7ccoc7)[C@@]5(C)CCC([C@]46O)[C@]13C)[C@H]2O (some centres undefined),100.3*
O=C(CCCCCCC(=O)Nc1ccccc1O)N/N=C/c1ccccc1[N+](=O)[O-],8.6
C[C@H]1CN([C@@H](C)CO)S(=O)(=O)c2ccc(C3=CCCCC3)cc2O[C@H]1CN(C)Cc1cccc(C(=O)O)c1,17.2
COc1ccc(/C=C/C(=O)O[C@H]2[C@H](OC3C4O[C@]4(CO)[C@H]4C(O[C@@H]5O[C@H](CO)[C@@H](O)[C@H](O)[C@H]5O)OC=C[C@@H]34)O[C@@H](C)[C@H](O)[C@H]2O)cc1 (some centres undefined),8.2
COC(=O)C1=COC(O[C@@H]2O[C@H](CO)[C@@H](O)[C@H](O)[C@H]2O)[C@@H]2[C@@H](C)[C@@H](OC(=O)/C=C/c3ccc(O)c(O)c3)[C@@H](O)[C@H]12 (some centres undefined),4.2
COc1cccc(NC(=O)CSc2nnc(-c3ccc(Cl)cc3)n2-c2ccc(F)cc2)c1,25.9
CC1(C)COC(CCC/C=N/NC(=O)CCCCCC(=O)NO)OC1,-49.2
COc1cc(Br)cc(/C=N/NC(=O)c2ccccc2O)c1O,4.9
CCCCCCC/C=N/NC(=O)CCCCCCC(=O)O,7.9
C#CCN([C@H](/C=C/C1CC1)[C@@H](O)Cc1ccccc1)[C@@H](Cc1ccc(N=[N+]=[N-])cc1)C(=O)OC,39.5
CCOC(=O)c1c(C2COc3ccccc3O2)csc1NC(=S)Nc1ccccc1 (centres undefined),-7.1
SMILES,PRC2 inh
N#Cc1c(-c2ccccc2)nc(SCC(=O)N(c2ccccc2)c2ccccc2)[nH]c1=O,51.6*
O=C(NO)c1cccc(C(=O)N/N=C/c2ccc(O)cc2O)c1,-3.1
O=C(CCCCC(=O)N/N=C/c1ccc(-c2cccc(Cl)c2)o1)NO,-1.3
O=C(c1ccccc1)c1ccc2nc(-c3cccc(NC(=O)C4CCCO4)c3)[nH]c2c1 (centres undefined),-5.1
O=C(COc1ccccc1)Nc1ccc2oc(-c3cccc(Cl)c3)nc2c1,1.2
O=C(NO)c1cccc(C(=O)N/N=C/c2cccc(O)c2O)c1,78.5*
C[C@H](CO)N1C[C@H](C)[C@@H](CN(C)Cc2ccccc2)Oc2cc(/C=C/c3ccccc3)ccc2S1(=O)=O,-0.5
OC(COc1ccccc1Cl)Cn1cnc2ccccc21 (centres undefined),11.4
CO[C@H](CN(C)S(=O)(=O)c1ccc(C)cc1)[C@H](C)CN(Cc1ccccc1Cl)[C@@H](C)CO,42.0
CC12CC(c3ccoc3)OC(=O)C1CCC1(C)C2C2OC(=O)C1(O)C1OC21 (centres undefined),9.7
O=C(NO)c1cccc(C(=O)N/N=C/c2ccc(F)cc2)c1,0.6
CCCc1c(OCCCOc2ccc(OCC(=O)O)cc2)ccc(CC=O)c1O,54.7*
COc1cc([N+](=O)[O-])ccc1NC(=O)COc1ccc2ccccc2c1,4.2
O=C(COc1ccccc1)Nc1ccc2oc(-c3ccc(Cl)cc3)nc2c1,-12.3
Cc1nnc(SCC(=O)Nc2ccc(F)c(F)c2F)s1,2.8
COc1ccc(-n2c(SCC(=O)N(c3ccccc3)c3ccccc3)nc3ccccc3c2=O)cc1,-3.0
COc1ccc(NC(=O)CSc2n[nH]c(N)n2)cc1Cl,-12.9
COc1ccc(-c2cc(=O)[nH]c(SCC(=O)Nc3ccc(Br)cc3)n2)cc1,14.5
O=C(CCc1ccc(O)cc1)c1c(O)cc(O)cc1O[C@@H]1O[C@H](CO)[C@@H](O)[C@H](O)[C@H]1O,-4.0
COc1ccc(NC(=O)CSc2nc3ccccc3[nH]2)cc1Cl,-22.7
COc1ccc(COC[C@@]23Oc4ccccc4[C@@H](NC(=O)N2C)[C@H]3COC(=O)c2ccccc2)cc1,21.5
COc1ccc(OCc2nc3ccccc3n2Cc2ccccc2F)cc1,58.2*
COC(=O)CCCCCCC(=O)N/N=C/c1cccc(OCCO)c1,5.9
COc1ccc(/C=N/NC(=O)c2ccccc2O)cc1Br,-7.7
O=C(c1cnc2ccccn12)C(F)(F)SCc1c(Cl)cccc1Cl,58.6*
O=C(NO)c1cccc(C(=O)N/N=C/c2ccc(O)c(O)c2O)c1,95.0*
O=C(CC(Sc1ccc(Cl)cc1)c1ccc(Cl)cc1)C1CC1 (centres undefined),53.4*
CCCCN(CCCC)c1ccc(/C=N/NC(=O)c2ccccc2O)cc1,18.9
COc1cc(/C=N/NC(=O)c2cccc(C(=O)NO)c2)c([N+](=O)[O-])cc1OC,7.5
